# Tests used:
# Conditions in all cases: concentration: 1 μM,replicates: in singlicate; n = 1
# AAK1 = system: AAK1
# ABL1-nonphosphorylated = system: ABL1-nonphosphorylated
# ABL1-phosphorylated = system: ABL1-phosphorylated
# ABL2 = system: ABL2
# ACVR1B = system: ACVR1B
# ACVR1 = system: ACVR1
# ACVR2A = system: ACVR2A
# ACVR2B = system: ACVR2B
# ACVRL1 = system: ACVRL1
# ADCK3 = system: T1, ADCK3
# T1 construct: gene CABC1
# ADCK4 = system: ADCK4
# AKT1 = system: AKT1
# AKT2 = system: AKT2
# AKT3 = system: AKT3
# ALK = system: ALK
# AMPK-alpha1 = system: T2, AMPK-alpha1
# T2 construct: gene PRKAA1
# AMPK-alpha2 = system: T3, AMPK-alpha2
# T3 construct: gene PRKAA2
# ANKK1 = system: ANKK1
# ARK5 = system: T4, ARK5
# T4 construct: gene NUAK1
# ASK1 = system: T5, ASK1
# T5 construct: gene MAP3K5
# 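Further: KINOMEscan kinase panel screen.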
Compound,%Inh (AAK1),%Inh (ABL1-nonphosphorylated),%Inh (ABL1-phosphorylated),%Inh (ABL2),%Inh (ACVR1B),%Inh (ACVR1),%Inh (ACVR2A),%Inh (ACVR2B),%Inh (ACVRL1),%Inh (ADCK3),%Inh (ADCK4),%Inh (AKT1),%Inh (AKT2),%Inh (AKT3),%Inh (ALK),%Inh (AMPK-alpha1),%Inh (AMPK-alpha2),%Inh (ANKK1),%Inh (ARK5),%Inh (ASK1)
C[C@@H](Oc1cc(-n2cnc3cc(-c4cnn(C)c4)ccc32)sc1C(N)=O)c1ccccc1Cl [GSK580432],82%,58%,63%,63%,0%,0%,0%,25%,0%,13%,29%,0%,0%,0%,31%,39%,27%,0%,98.7%,0%
COc1cccc(C2=C(Nc3cccc(Cl)c3)C(=O)NC2=O)c1 [SB-341556],0%,0%,21%,8%,0%,65%,0%,0%,0%,24%,0%,0%,0%,0%,32%,0%,0%,0%,0%,5%
COc1cc(Nc2nccc(N3CCC(NC(=O)c4cccc(C#N)c4)C3)n2)cc(OC)c1OC (centres unmarked) [GSK1379751],75%,0%,0%,3%,0%,98.8%,0%,0%,0%,4%,50%,0%,0%,0%,14%,0%,0%,24%,26%,0%
Cc1ccc(C(=O)Nc2ccc(Oc3ccc4nc(NC(=O)C5CC5)cn4c3)c(F)c2)c(=O)n1-c1ccccc1,0%,100%,98.3%,83%,0%,0%,0%,16%,0%,13%,27%,0%,0%,7%,8%,5%,0%,0%,0%,0%
COc1ccc(Nc2nccc(N3CCC(NC(=O)c4cccc(C#N)c4)C3)n2)cc1 (centres unmarked) [GSK1379730],0%,0%,0%,9%,4%,24%,0%,0%,0%,0%,9%,0%,0%,0%,28%,0%,0%,0%,0%,0%
COc1cc2ncn(-c3cc(OCC4CCCCC4)c(C(N)=O)s3)c2cc1OC [GSK204559],55%,0%,0%,14%,0%,5%,18%,32%,0%,11%,11%,0%,0%,0%,22%,0%,27%,14%,0%,14%
CC(=O)Nc1ccc(-c2cc3ncnc(SCC(=O)O)c3s2)cc1,44%,15%,3%,8%,2%,0%,4%,30%,27%,0%,0%,0%,28%,16%,7%,2%,0%,22%,0%,0%
O=c1[nH]cc(-c2ccc(O)cc2)c2sc(-c3ccncc3)cc12 [GSK1033723],26%,0%,0%,0%,0%,0%,0%,0%,0%,34%,16%,0%,16%,97.2%,0%,0%,13%,10%,13%,0%
CS(=O)(=O)Nc1ccc(-c2ccnc3[nH]ccc23)cc1 [GSK993273],79%,0%,1%,16%,0%,3%,0%,0%,0%,12%,22%,0%,21%,0%,18%,94.4%,0%,27%,0%,44%
O=C(NCC1CC1)c1ccc(-c2cc(C(=O)NC3CC3)ccc2F)cc1 [GW810445],0%,0%,10%,3%,0%,0%,0%,6%,0%,0%,23%,24%,0%,0%,10%,0%,0%,0%,0%,19%

# From publication PMC5540273 (PLoS ONE, 2017)
